# Test results published in PubChem BioAssay (NCATS).
# “And” between values parts separate entries of the source, which are not always exact repeats. Identical values can stand only once. Records with an inconclusive call do not appear. The source made the active and inactive calls. Calls follow the shape of the dose curve; as a rule, active = well fitted curve in the direction sought with a large enough effect; inconclusive = small, poorly fitted or top-dose-only effect, or another doubt; inactive = no such curve, though single readings can be large; an effect the other way counts as inactive or inconclusive.
# What was measured:
# [1] = target: Cellular tumor antigen p53 (Homo sapiens) (UniProt P04637); experiment: Primary qHTS for small molecule compounds that upregulate eGFP-tagged delta133p53alpha (in N-terminal) cells. (AID 2060322); details: NCI-H358 eGFP-delta133p53alpha fluorescence, 24 h; activation: active compounds read high; also: nearly all actives have a fitted effect of over 75% in size; also: potency is read from the fitted curve at half-maximal effect;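 as to activation: series mostly up to about 56 µM; 0% = DMSO vehicle and 100% = reference activator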
# Sequence of Cellular tumor antigen p53 (Homo sapiens) (P04637 whole entry, looked up): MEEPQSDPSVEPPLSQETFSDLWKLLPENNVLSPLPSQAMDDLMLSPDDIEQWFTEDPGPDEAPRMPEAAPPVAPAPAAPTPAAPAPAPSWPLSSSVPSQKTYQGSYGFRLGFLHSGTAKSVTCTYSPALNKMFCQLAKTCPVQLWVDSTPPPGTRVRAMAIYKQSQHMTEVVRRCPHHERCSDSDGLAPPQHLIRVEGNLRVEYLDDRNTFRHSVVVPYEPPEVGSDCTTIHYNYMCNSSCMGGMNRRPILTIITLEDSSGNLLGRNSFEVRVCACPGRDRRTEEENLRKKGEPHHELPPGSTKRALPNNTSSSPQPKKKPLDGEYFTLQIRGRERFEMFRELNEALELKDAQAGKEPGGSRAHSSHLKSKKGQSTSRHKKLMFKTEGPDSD
# Method in brief: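 NCI-H358 cells pre-induced 24 h with 10 ng/ml doxycycline to express N-terminal eGFP-delta133p53alpha, then dosed 24 h at 37C without doxycycline; fixed, Hoechst-stained, GFP intensity by laser scanning cytometry, normalized to DMSO (0%) and 57.5 uM 5-azacytidine (100%).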
# [2] = target: Aldehyde dehydrogenase, mitochondrial (Homo sapiens) (UniProt P05091); experiment: qHTS for Inhibitors of the Aldehyde Dehydrogenase Family (ALDH2) Primary screen (AID 2061308);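 also: plate controls were vehicle for no effect and reference inhibitor for full effect; nearly all actives have a fitted effect of over 55% in size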
# [3] = target: Retinaldehyde dehydrogenase 3 (Homo sapiens) (UniProt P47895); experiment: qHTS for Inhibitors of the Aldehyde Dehydrogenase Family (ALDH1A3) Primary screen (AID 2061315); also: potency is read from the fitted curve at half-maximal effect
# [4] = BET inhibitor-based combinations targeting novel dependencies in MECOM-rearranged (r) AML: HNT-34 cell line (AID 2202234); also: potency is read from the fitted curve at half-maximal effect; nearly all actives have a fitted effect of over 35% in size
# Method in brief: (§1)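 Each compound is tested in an 11-point concentration series against 500 seeded cells/well for 48 hr. The luminescent viability signal is normalized to DMSO and blank wells, then reduced to AUC and a cell-line-centred Z-AUC.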
# [5] = BET inhibitor-based combinations targeting novel dependencies in MECOM-rearranged (r) AML: AML-191 cell line (AID 2202236; also: potency is read from the fitted curve at half-maximal effect; nearly all actives have a fitted effect of over 35% in size)
# Method in brief: (§2)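 A 48 hr incubation preceded viability reading by CellTiter-Glo, with 15 min room-temperature development. Dose series had 11 points; normalization used DMSO and empty wells; AUC was computed and mean-centered per line as Z-AUC.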
# [6] = BET inhibitor-based combinations targeting novel dependencies in MECOM-rearranged (r) AML: AML-194 cell line (AID 2202237; also: nearly all actives have a fitted effect of over 40% in size; also: potency is read from the fitted curve at half-maximal effect)
# Method in brief: as §2
# [7] = BET inhibitor-based combinations targeting novel dependencies in MECOM-rearranged (r) AML: MV-4-11 cell line (AID 2202233); also: potency is read from the fitted curve at half-maximal effect; nearly all actives have a fitted effect of over 45% in size
# Method in brief: as §1
# [8] = BET inhibitor-based combinations targeting novel dependencies in MECOM-rearranged (r) AML: UCSD-AML1 cell line (AID 2202235); also: nearly all actives have a fitted effect of over 40% in size; also: potency is read from the fitted curve at half-maximal effect
# Method in brief: as §1
# [9] = target: Retinaldehyde dehydrogenase 3 (Homo sapiens) (UniProt P47895); experiment: qHTS for Inhibitors of the Aldehyde Dehydrogenase Family (ALDH1A3) Confirmatory screens (AID 2061311); also: nearly all actives have a fitted effect of over 60% in size; also: potency is read from the fitted curve at half-maximal effect
# [10] = target: Retinaldehyde dehydrogenase 3 (Homo sapiens) (UniProt P47895); experiment: qHTS for Inhibitors of the Aldehyde Dehydrogenase Family (ALDH1A3) Validation screen (AID 2061312); also: potency is read from the fitted curve at half-maximal effect; nearly all actives have a fitted effect of over 45% in size
# [11] = target: Aldehyde dehydrogenase 1A1 (Homo sapiens) (UniProt P00352); experiment: qHTS for Inhibitors of the Aldehyde Dehydrogenase Family (ALDH1A1) Confirmatory screens (AID 2061316); also: nearly all actives have a fitted effect of over 65% in size; also: potency is read from the fitted curve at half-maximal effect
# [12] = BET inhibitor-based combinations targeting novel dependencies in MECOM-rearranged (r) AML: SET-2 cell line (AID 2202231); details: SET-2 AML cells viability, CellTiter-Glo luminescence, 48 h; viability: active compounds read low, concentration not given here; also: potency is read from the fitted curve at half-maximal effect; nearly all actives have a fitted effect of over 35% in size
# Method in brief: as §2
# [13] = BET inhibitor-based combinations targeting novel dependencies in MECOM-rearranged (r) AML: OCI-AML3 cell line (AID 2202232); details: Potency: OCI-AML3 viability; also: potency is read from the fitted curve at half-maximal effect; nearly all actives have a fitted effect of over 35% in size
# Method in brief: as §2
smiles,measurement,setting,value
COC(=O)/C=C/C(=O)N(O)CCCCNCc1ccc(COC(=O)Nc2cccc3ccccc23)cc1,Potency,[1],26.9 µM (active)
same,Potency,[2],inactive
same,Potency,[3],inactive
same,Potency,[4],5.9 µM (active)
same,Potency,[5],8.33 µM (active)
same,Potency,[6],8.33 µM (active)
Cc1ccccc1C(=O)c1ccc(Nc2ccc(Br)cc2N)cc1Cl,activation,[1],19.2% (inactive) and -0.893% (inactive)
same,Potency,[2],inactive
same,Potency,[3],inactive
same,Potency,[7],18.6 µM (active)
same,Potency,[4],23.5 µM (active)
same,Potency,[8],inactive
same,Potency,[6],inactive
COc1ccc2c(c1)CC[C@@H](CN(C)CC(=O)O)[C@H]2c1ccccc1,activation,[1],-11.9% (inactive)
same,Potency,[2],inactive
same,Potency,[3],inactive
same,Potency,[8],inactive
same,Potency,[6],inactive
Cc1cc(C(=O)Nc2cc(Oc3ccc4nc(NC(=O)C5CC5)cn4n3)ccc2C)n(C)n1,Potency,[1],16.9 µM (active)
same,Potency,[2],inactive
same,Potency,[3],inactive
same,Potency,[7],14.8 µM (active)
same,Potency,[4],1.32 µM (active)
same,Potency,[8],9.34 µM (active)
same,Potency,[5],6.61 µM (active)
same,Potency,[6],9.34 µM (active)
CC[C@@](C)(Nc1ccnc(-c2c[nH]c3ncccc23)n1)C(=O)NCC(F)(F)F,activation,[1],18.8% (inactive)
same,Potency,[2],inactive
same,Potency,[3],inactive
same,Potency,[7],14.8 µM (active)
same,Potency,[4],14.8 µM (active)
same,Potency,[8],6.61 µM (active)
CC1=C(C(=O)OC2CCCCC2)C(c2ccc([N+](=O)[O-])cc2)C2=C(CC(C)(C)CC2=O)N1 (stereo not given),activation,[1],7.16% (inactive)
same,Potency,[9],2.25 µM (active)
same,Potency,[10],5.62 µM (active)
same,Potency,[3],7.08 µM (active)
same,Potency,[11],10.1 µM (active)
Cc1csc(N(C(=O)CSc2ccc(-c3ccccc3)nn2)C2CC2)n1,activation,[1],10.5% (inactive)
same,Potency,[10],2.82 µM (active)
CNC(=O)c1c(F)cccc1Nc1nc(Nc2cc3c(cc2OC)CCN3C(=O)CN(C)C)nc2[nH]ccc12,activation,[1],42.7% (inactive)
same,Potency,[2],inactive
same,Potency,[12],8.33 µM (active)
same,Potency,[13],9.34 µM (active)
same,Potency,[7],7.42 µM (active)
same,Potency,[4],6.61 µM (active)
same,Potency,[8],8.33 µM (active)
same,Potency,[6],7.42 µM (active)
COc1cc(N2CCN(C)CC2)ccc1Nc1nccc(-c2cn(C)c3cnccc23)n1,Potency,[1],26.9 µM (active)
same,Potency,[2],inactive
same,Potency,[12],20.9 µM (active)
same,Potency,[13],14.8 µM (active)
same,Potency,[7],0.372 µM (active)
same,Potency,[4],13.2 µM (active)
same,Potency,[8],6.61 µM (active)
same,Potency,[5],13.2 µM (active)
C=C1CCC2C(C)(COC(C)=O)CCCC2(C)C1CCC(C)CC(=O)O (stereo not given),activation,[1],-12.2% (inactive)
same,Potency,[9],inactive
same,Potency,[3],inactive
COc1ccccc1C(=O)Nc1cc2c(cc1N1CCCC1)n(C)c(=O)n2C,activation,[1],-44.7% (inactive)
same,Potency,[2],inactive
same,Potency,[7],16.6 µM (active)
same,Potency,[4],26.3 µM (active)
Cc1cc2c(N3CCCC3)nc(N3CCCC3)nc2n1C,activation,[1],-16.7% (inactive)
same,Potency,[9],14.2 µM (active)
same,Potency,[3],inactive
same,Potency,[11],11.3 µM (active)
COc1cc(N2CCC(N)CC2)ccc1Nc1ncc(Cl)c(-c2c[nH]c3ccccc23)n1,Potency,[1],26.9 µM (active)
same,Potency,[2],inactive
same,Potency,[12],18.6 µM (active)
same,Potency,[13],5.9 µM (active)
same,Potency,[7],0.0661 µM (active)
same,Potency,[4],1.32 µM (active)
same,Potency,[8],1.48 µM (active)
O=C(/C=C/c1cccc(S(=O)(=O)Nc2ccccc2)c1)NO,Potency,[1],5.44 µM (active)
same,Potency,[2],inactive
same,Potency,[12],0.263 µM (active)
same,Potency,[13],0.742 µM (active)
same,Potency,[7],0.296 µM (active)
same,Potency,[4],0.934 µM (active)
same,Potency,[8],0.742 µM (active)
same,Potency,[5],0.934 µM (active)
same,Potency,[6],1.05 µM (active)
CC1(C)C=CN2C(=O)C3=CCCN3C(=O)[C@@H]2C[C@@]12Nc1ccccc1C2=O,activation,[1],-19.8% (inactive)
same,Potency,[9],7.83 µM (active)
c1nc2nc(Nc3ccc(N4CCOCC4)cc3)nc(NC3CCCCC3)c2[nH]1,activation,[1],-34% (inactive)
same,Potency,[2],inactive
same,Potency,[12],4.17 µM (active)
same,Potency,[13],3.32 µM (active)
same,Potency,[7],0.372 µM (active)
same,Potency,[4],1.48 µM (active)
same,Potency,[6],2.63 µM (active)
C=CC(=O)Nc1cccc(Oc2nc(Nc3ccc(N4CCN(C)CC4)cc3OC)ncc2Cl)c1,Potency,[1],19.3 µM (active) and 30.1 µM (active)
same,Potency,[2],inactive
same,Potency,[12],20.9 µM (active)
same,Potency,[13],10.5 µM (active)
same,Potency,[4],9.34 µM (active)
same,Potency,[5],14.8 µM (active)
same,Potency,[6],16.6 µM (active)
CCOc1cc(N2CCC(O)CC2)ccc1Nc1ncc2c(n1)N(C1CCCC1)CCC(=O)N2C,activation,[1],4.33% (inactive)
same,Potency,[9],20.1 µM (active)
same,Potency,[11],inactive
COc1cc(N2CCN(C(C)=O)CC2)ccc1Nc1ncc(Cl)c(Nc2ccc(N3CCN(C(C)=O)CC3)cc2OC)n1,activation,[1],-5.36% (inactive)
same,Potency,[2],inactive
same,Potency,[7],0.934 µM (active)
same,Potency,[8],4.17 µM (active)
